# Assay results taken from PubChem BioAssay (EPA / NIEHS).
# Calls of active or inactive are those of the source. Rule for the calls: active = hit-call score of the fitted dose curve at least 0.9, where 1 is the maximum; inactive = score below 0.9.
# Columns and labels:
# [1] = ATG_PBREM_CIS: Attagene CIS-FACTORIAL HepG2 Assay for human Phenobarbital-responsive Enhancer Module (PBREM) (AID 2282955); conditions: HepG2 PBREM cis-reporter, Attagene multiplexed transcription; actives raise or lower the signal
# In short: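 Cells were transfected with cis-element reporter units and treated for 24 h, after which RNA was extracted and reporter transcripts measured by RT-PCR and capillary electrophoresis.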
# [2] = target: Paired box protein Pax-6 (Homo sapiens) (UniProt P26367); assay: ATG_Pax6_CIS: Attagene CIS-FACTORIAL HepG2 Assay for human Paired Box 6 (PAX6) (AID 2282956); conditions: HepG2 CIS-FACTORIAL PAX6 reporter transcription, RNA readout; actives raise or lower the signal
# Paired box protein Pax-6 (Homo sapiens), sequence (P26367 whole entry, looked up): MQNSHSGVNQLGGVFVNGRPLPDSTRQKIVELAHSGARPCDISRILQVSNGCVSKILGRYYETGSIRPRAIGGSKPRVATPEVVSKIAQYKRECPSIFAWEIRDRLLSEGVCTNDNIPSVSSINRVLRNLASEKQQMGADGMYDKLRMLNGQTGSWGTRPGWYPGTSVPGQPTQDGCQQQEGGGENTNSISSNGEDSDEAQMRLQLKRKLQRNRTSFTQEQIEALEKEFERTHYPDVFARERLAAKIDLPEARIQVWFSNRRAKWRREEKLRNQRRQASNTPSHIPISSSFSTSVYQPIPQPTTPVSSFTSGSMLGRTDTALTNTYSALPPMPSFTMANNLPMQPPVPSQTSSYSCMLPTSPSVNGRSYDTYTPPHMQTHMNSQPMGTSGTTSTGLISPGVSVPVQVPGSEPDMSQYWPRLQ
# In short: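 DMSO-referenced bidirectional fits of reporter mRNA fluorescence; HepG2 with transient cis-promoter MRTUs, 24 h post-dose, RT-PCR plus capillary electrophoresis detection.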
# [3] = ATG_PXRE_CIS: Attagene CIS-FACTORIAL HepG2 Assay for human Pregnane X Receptor Element (PXRE) (AID 2282957); conditions: HepG2 Attagene CIS-FACTORIAL PXRE reporter, mRNA; actives raise or lower the signal
# In short: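 Endogenous transcription factor activity in HepG2 was gauged through induction of reporter mRNA driven by a cis-regulating promoter element, sampled 24 h post-treatment. Activity was fitted in both directions against DMSO negative control.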
# [4] = ATG_PPRE_CIS: Attagene CIS-FACTORIAL HepG2 Assay for human Peroxisome Proliferator-activated Response Element (PPRE) (AID 2282958); conditions: HepG2 PPRE cis-element reporter, Attagene transcription factor profiling; actives raise or lower the signal
# In short: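 In this cell-based multiplex, a PPRE cis element drives a reporter sequence in transiently transfected HepG2 cells. Following 24 h treatment, labeled cDNA amplicons are sized and quantified by capillary electrophoresis, with DMSO defining baseline.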
# [5] = ATG_RORE_CIS: Attagene CIS-FACTORIAL HepG2 Assay for human RAR-related Orphan Receptor Element (RORE) (AID 2282959); conditions: HepG2 Attagene cis-factorial RORE reporter, mRNA; actives raise or lower the signal
# In short: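 Endogenous factor activity at a cis response element is read as reporter transcript levels in HepG2 cells, 24 h post-dose. Transcripts are quantified by RT-PCR with capillary electrophoresis, and data fitted in both directions against DMSO.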
# [6] = target: Transcription factor Sp1 (Homo sapiens) (UniProt P08047); assay: ATG_Sp1_CIS: Attagene CIS-FACTORIAL HepG2 Assay for human Specificity Protein 1 (Sp1) (AID 2282961); conditions: HepG2 Sp1 cis-reporter transcription, actives raise or lower the signal
# Transcription factor Sp1 (Homo sapiens), sequence (P08047 whole entry, looked up): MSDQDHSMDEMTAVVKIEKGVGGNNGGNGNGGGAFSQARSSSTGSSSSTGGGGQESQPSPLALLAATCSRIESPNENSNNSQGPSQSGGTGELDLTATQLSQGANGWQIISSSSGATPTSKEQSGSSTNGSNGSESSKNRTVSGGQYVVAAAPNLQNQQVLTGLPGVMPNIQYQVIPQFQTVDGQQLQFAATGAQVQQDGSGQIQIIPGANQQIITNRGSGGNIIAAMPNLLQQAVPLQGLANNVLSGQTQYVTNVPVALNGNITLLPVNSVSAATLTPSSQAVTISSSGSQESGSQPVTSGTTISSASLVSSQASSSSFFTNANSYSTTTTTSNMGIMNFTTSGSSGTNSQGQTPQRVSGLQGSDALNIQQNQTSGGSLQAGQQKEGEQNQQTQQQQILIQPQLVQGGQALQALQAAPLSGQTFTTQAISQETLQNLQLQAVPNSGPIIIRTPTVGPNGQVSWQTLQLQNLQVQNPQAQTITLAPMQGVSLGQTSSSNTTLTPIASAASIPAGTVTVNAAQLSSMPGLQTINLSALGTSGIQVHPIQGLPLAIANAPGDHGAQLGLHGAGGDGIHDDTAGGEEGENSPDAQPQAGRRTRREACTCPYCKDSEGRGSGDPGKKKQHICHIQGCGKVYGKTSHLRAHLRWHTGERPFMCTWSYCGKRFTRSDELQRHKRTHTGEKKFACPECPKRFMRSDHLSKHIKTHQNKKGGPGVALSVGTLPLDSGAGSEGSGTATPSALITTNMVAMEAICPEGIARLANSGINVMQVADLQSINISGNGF
# In short: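 Cells: HepG2, transiently transfected with cis-regulated multiplexed reporters. Exposure: 24 h. Detection: reporter transcripts amplified, fluorescently labeled, restriction-digested and sized by capillary electrophoresis. Analysis: bidirectional fit relative to DMSO.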
# [7] = ATG_SREBP_CIS: Attagene CIS-FACTORIAL HepG2 Assay for human Sterol Regulatory Element Binding (SREBP) (AID 2282962); conditions: HepG2 Attagene cis-factorial SREBP reporter, mRNA; actives raise or lower the signal
# In short: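 In this cis-format assay, HepG2 liver cells express reporters controlled by promoter elements responsive to native transcription factors. Exposure lasts 24 h; reporter mRNA fluorescence from capillary electrophoresis gives the signal, fitted bidirectionally against DMSO.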
# [8] = target: Signal transducer and activator of transcription 3 (Homo sapiens) (UniProt P40763); assay: ATG_STAT3_CIS: Attagene CIS-FACTORIAL HepG2 Assay for human Signal Transducer and Activator of Transcription 3 (STAT3) (AID 2282963); conditions: HepG2, Attagene cis-factorial STAT3 reporter transcription; actives raise or lower the signal
# Signal transducer and activator of transcription 3 (Homo sapiens), sequence (P40763 whole entry, looked up): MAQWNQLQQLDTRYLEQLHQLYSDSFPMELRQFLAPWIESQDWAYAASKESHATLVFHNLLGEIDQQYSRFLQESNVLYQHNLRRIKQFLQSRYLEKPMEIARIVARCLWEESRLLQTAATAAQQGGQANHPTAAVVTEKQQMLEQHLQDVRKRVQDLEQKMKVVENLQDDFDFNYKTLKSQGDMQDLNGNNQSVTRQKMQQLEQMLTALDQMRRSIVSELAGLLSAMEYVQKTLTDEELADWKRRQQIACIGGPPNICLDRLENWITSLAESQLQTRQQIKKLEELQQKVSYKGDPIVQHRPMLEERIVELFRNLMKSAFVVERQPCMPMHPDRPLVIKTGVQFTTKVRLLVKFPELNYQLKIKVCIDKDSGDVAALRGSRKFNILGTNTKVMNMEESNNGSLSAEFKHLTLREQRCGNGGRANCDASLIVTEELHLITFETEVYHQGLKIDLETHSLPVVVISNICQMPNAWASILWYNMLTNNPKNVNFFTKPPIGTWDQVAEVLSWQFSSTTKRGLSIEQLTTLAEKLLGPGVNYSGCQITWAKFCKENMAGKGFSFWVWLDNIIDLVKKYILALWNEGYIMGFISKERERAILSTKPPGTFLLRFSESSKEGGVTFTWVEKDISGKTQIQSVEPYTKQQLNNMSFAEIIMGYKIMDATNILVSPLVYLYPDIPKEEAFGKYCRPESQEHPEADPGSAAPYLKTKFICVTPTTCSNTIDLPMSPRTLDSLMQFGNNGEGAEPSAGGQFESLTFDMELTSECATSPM
# In short: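 HepG2, MRTU-transfected, 24 h dosing. RNA → RT → PCR → FAM label → HpaI → CE. Bidirectional fit vs DMSO.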
# [9] = ATG_TA_CIS: Attagene CIS-FACTORIAL HepG2 Assay for human TA Basal Promoter (AID 2282964); conditions: HepG2 Attagene CIS-factorial TA basal promoter reporter; actives raise or lower the signal
# In short: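 Steps: transfect HepG2 with MRTUs; dose 24 h; isolate RNA, DNase-treat, reverse-transcribe; PCR and FAM-label reporter cDNA; digest with HpaI 2h at 37 C; run capillary electrophoresis. Activity fitted both directions against DMSO.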
# [10] = ATG_Sox_CIS: Attagene CIS-FACTORIAL HepG2 Assay for human SRY-box transcription factor (SOX) (AID 2282960); conditions: HepG2 Attagene cis-factorial SOX reporter, mRNA; actives raise or lower the signal
# In short: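 Measures mRNA induction of a SOX1-associated reporter in HepG2 after 24 h dosing. Fluorescently labelled RT-PCR fragments are separated by capillary electrophoresis, and gain or loss relative to DMSO control is fitted.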
structure (smiles),measurement,setting,value
OCCCCl,outcome,[1],inactive
same,outcome,[2],inactive
same,outcome,[3],inactive
same,outcome,[4],inactive
same,outcome,[5],inactive
same,outcome,[6],inactive
same,outcome,[7],inactive
same,outcome,[8],inactive
same,outcome,[9],inactive
O=S(=O)(Cl)C(F)(F)C(F)(F)C(F)(F)C(F)(F)C(F)(F)C(F)(F)C(F)(F)C(F)(F)F,outcome,[1],inactive
same,outcome,[2],inactive
same,AC50,[3],28.3 µM (active)
same,AC50,[4],36.6 µM (active)
same,outcome,[5],inactive
same,outcome,[6],inactive
same,outcome,[7],inactive
same,outcome,[8],inactive
same,outcome,[9],inactive
O=S(=O)(OCC(F)(F)F)C(F)(F)C(F)(F)C(F)(F)C(F)(F)F,outcome,[1],inactive
same,outcome,[2],inactive
same,outcome,[3],inactive
same,outcome,[4],inactive
same,outcome,[5],inactive
same,outcome,[6],inactive
same,outcome,[7],inactive
same,outcome,[8],inactive
same,outcome,[9],inactive
CC(C)(C)c1cc(CCC(=O)OCC(COC(=O)CCc2cc(C(C)(C)C)c(O)c(C(C)(C)C)c2)(COC(=O)CCc2cc(C(C)(C)C)c(O)c(C(C)(C)C)c2)COC(=O)CCc2cc(C(C)(C)C)c(O)c(C(C)(C)C)c2)cc(C(C)(C)C)c1O,outcome,[1],inactive
same,outcome,[2],inactive
same,AC50,[3],21.3 µM (active)
same,outcome,[4],inactive
same,outcome,[5],inactive
same,outcome,[6],inactive
same,outcome,[7],inactive
same,outcome,[8],inactive
same,outcome,[9],inactive
CCN(CCO)S(=O)(=O)C(F)(F)C(F)(F)C(F)(F)C(F)(F)C(F)(F)C(F)(F)C(F)(F)C(F)(F)F,outcome,[1],inactive
same,AC50,[3],9.56 µM (active)
same,outcome,[4],inactive
same,outcome,[5],inactive
same,outcome,[10],inactive
same,outcome,[6],inactive
same,outcome,[7],inactive
same,outcome,[8],inactive
CCOC(=O)C1CC(=O)C(=C(O)C2CC2)C(=O)C1 (stereo unspecified),outcome,[1],inactive
same,outcome,[2],inactive
same,AC50,[3],77.3 µM (active)
same,outcome,[4],inactive
same,outcome,[5],inactive
same,outcome,[10],inactive
same,outcome,[6],inactive
same,outcome,[7],inactive
same,outcome,[8],inactive
same,outcome,[9],inactive
Cc1ccc(O)cn1,outcome,[1],inactive
same,outcome,[2],inactive
same,outcome,[3],inactive
same,outcome,[4],inactive
same,outcome,[5],inactive
same,outcome,[6],inactive
same,outcome,[7],inactive
same,outcome,[8],inactive
same,outcome,[9],inactive
OCCCC(F)(F)C(F)(F)C(F)(F)C(F)(F)C(F)(F)C(F)(F)C(F)(F)C(F)(F)F,outcome,[1],inactive
same,AC50,[2],29.9 µM (active)
same,outcome,[3],inactive
same,AC50,[4],20.9 µM (active)
same,outcome,[5],inactive
same,outcome,[6],inactive
same,outcome,[7],inactive
same,outcome,[8],inactive
same,outcome,[9],inactive
CCCCOC(=O)C(C)O (stereo unspecified),outcome,[1],inactive
same,outcome,[2],inactive
same,outcome,[3],inactive
same,outcome,[4],inactive
same,outcome,[5],inactive
same,outcome,[6],inactive
same,outcome,[7],inactive
same,outcome,[8],inactive
same,outcome,[9],inactive
Cc1cc(C)c(O)c(C(C)(C)C)c1,outcome,[1],inactive
same,outcome,[2],inactive
same,AC50,[3],27.1 µM (active)
same,outcome,[4],inactive
same,outcome,[5],inactive
same,outcome,[6],inactive
same,outcome,[7],inactive
same,outcome,[8],inactive
same,outcome,[9],inactive
CCCCCCCCCc1ccc(OCCO)cc1,outcome,[1],inactive
same,AC50,[2],24.3 µM (active)
same,AC50,[3],0.64 µM (active)
same,outcome,[4],inactive
same,outcome,[5],inactive
same,AC50,[6],13.3 µM (active)
same,AC50,[7],3.56 µM (active)
same,AC50,[8],19.5 µM (active)
CC(O)C#CC(C)O (stereo unspecified),outcome,[1],inactive
same,AC50,[3],148 µM (active)
same,outcome,[4],inactive
same,outcome,[5],inactive
same,AC50,[10],77.1 µM (active)
same,AC50,[6],73.1 µM (active)
same,outcome,[7],inactive
same,outcome,[8],inactive
c1ccc(C[P+](c2ccccc2)(c2ccccc2)c2ccccc2)cc1,outcome,[1],inactive
same,outcome,[3],inactive
same,outcome,[4],inactive
same,outcome,[5],inactive
same,outcome,[10],inactive
same,outcome,[6],inactive
same,outcome,[7],inactive
same,outcome,[8],inactive
same,outcome,[9],inactive
O=C(O)C(F)(F)C(F)(F)C(F)(F)OC(F)(C(F)(F)F)C(F)(F)F,outcome,[1],inactive
same,AC50,[3],39.8 µM (active)
same,AC50,[4],45.9 µM (active)
same,outcome,[5],inactive
same,outcome,[10],inactive
same,outcome,[6],inactive
same,outcome,[7],inactive
same,outcome,[8],inactive
same,outcome,[9],inactive
CC1=CC2C3C=CC(C3)C2C1C (stereo unspecified),outcome,[1],inactive
same,AC50,[3],1.59 µM (active)
same,outcome,[4],inactive
same,outcome,[5],inactive
same,outcome,[10],inactive
same,outcome,[6],inactive
same,outcome,[7],inactive
same,outcome,[8],inactive
same,outcome,[9],inactive
CCCC(=O)OCC(COC(=O)CCC)OC(=O)CCC,outcome,[1],inactive
same,AC50,[3],0.0935 µM (active)
same,outcome,[4],inactive
same,outcome,[5],inactive
same,outcome,[10],inactive
same,outcome,[6],inactive
same,outcome,[7],inactive
same,outcome,[8],inactive
same,outcome,[9],inactive
FC(F)(F)C(F)(F)C(F)(F)C(F)(F)C(F)(F)C(F)(F)CC[Si](Cl)(Cl)Cl,outcome,[1],inactive
same,outcome,[3],inactive
same,outcome,[4],inactive
same,outcome,[5],inactive
same,outcome,[6],inactive
same,outcome,[7],inactive
same,outcome,[8],inactive
same,outcome,[9],inactive
CCN(CC)c1ccc(C=O)c(O)c1,outcome,[1],inactive
same,outcome,[3],inactive
same,outcome,[4],inactive
same,AC50,[5],38.1 µM (active)
same,outcome,[10],inactive
same,outcome,[6],inactive
same,outcome,[7],inactive
same,outcome,[8],inactive
same,outcome,[9],inactive
Brc1nc2ccccc2s1,outcome,[1],inactive
same,outcome,[3],inactive
same,AC50,[4],18.1 µM (active)
same,outcome,[5],inactive
same,outcome,[10],inactive
same,outcome,[6],inactive
same,outcome,[7],inactive
same,outcome,[8],inactive
same,outcome,[9],inactive
O=C(Cl)C(F)(F)C(F)(F)C(F)(F)C(F)(F)C(F)(F)C(F)(F)C(F)(F)F,outcome,[1],inactive
same,outcome,[3],inactive
same,AC50,[4],69.5 µM (active)
same,outcome,[5],inactive
same,outcome,[10],inactive
same,outcome,[6],inactive
same,outcome,[7],inactive
same,outcome,[8],inactive
same,outcome,[9],inactive
CCC/C=C/CO,outcome,[1],inactive
same,outcome,[3],inactive
same,outcome,[4],inactive
same,outcome,[5],inactive
same,outcome,[10],inactive
same,outcome,[6],inactive
same,outcome,[7],inactive
same,outcome,[8],inactive
same,outcome,[9],inactive
